According to PubChem BioAssay:

Experiment: Her2 expression decrease, cell viability multiplex – SKBR3 breast tumor cells, AlphaScreen, ATP viability, primary screen (AID 461);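 also: percent of carrier control wells set as 100% viability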
Settings: SKBR3 Her2 protein level, 18-24 h, measured here: SKBR3 viability, ATP luminescence, at 10 µM

SMILES	viability [%]
CN=C1CC(C)(C)CC(=O)/C1=C(/O)CCC(=O)NC	104
CC(C)(C)NC(=O)Cn1nnc(-c2cccs2)n1	94
Nc1nnc(SCC(=O)N2CCc3ccccc32)n1-c1ccccc1	102
O=C(CSc1ncnc2c1oc1ccccc12)Nc1ccccc1F	96.5
O=C(Nc1cccc(C(F)(F)F)c1)c1cccnc1N1CCCC1	99
Cc1cc(C(F)(F)F)nn1Cc1ccc(C(=O)NCc2ccco2)o1	97
O=C(C1CCCN(S(=O)(=O)c2cccnc2)C1)N1CCN(c2ccccn2)CC1 (centres undefined)	93.5
O=C(CCn1c(=S)[nH]c2cc3c(cc2c1=O)OCO3)N1CCN(C2CCCCC2)CC1	90.5
CC(C)CC(=O)CN1C(=O)C2(OCCO2)c2ccccc21	93.5
CNC(=O)CN(C#N)c1nc(N(C)C)nc(N(C)C)n1	104
O=C(Oc1ccc2c(c1)CCC2)N1CCOCC1	90
CCCn1c(N2CCN(CC(=O)Nc3ccc4c(c3)OCCO4)CC2)nc2ccccc21	88.5
COCc1ccccc1Cn1cnc2c1c(=O)n(C)c(=O)n2C	99
O=C(Nc1ccc(N2CCOCC2)cc1)c1cc2ccccc2o1	99.5
COc1ccc(N2C(=O)CC(NC3CC3)C2=O)cc1 (centres undefined)	100
COc1cccc(C(=O)NCc2nnc(SCC(=O)Nc3nccs3)n2-c2ccccc2)c1	101
COCCCN1C(=O)C(O)=C(C(=O)c2ccco2)C1c1ccc(Br)cc1 (centres undefined)	102
Cc1cccc(N2C(=O)CC(N3CCN(Cc4ccc(Cl)cc4)CC3)C2=O)c1 (centres undefined)	104
CS(=O)(=O)N(CC(=O)Nc1ccc2c(c1)OCCO2)Cc1ccccc1	93.5
